Data taken from PubChem BioAssay AID720650 (Broad Institute, 2013).
Active and inactive are the calls of the source. How the calls were made is not given here.

assay: Biochemical counterscreen for C difficile toxins, absence of UDPG, inhibitor dose response (AID 720650); details: series mostly up to 19.5 µM; activity change, negative = inhibition: at the top concentration

Structure (SMILES)	activity change, negative = inhibition	AC50
NC1=NC[C@H](Cc2ccc(O)cc2)N1CCc1cc(C(F)(F)F)cc(C(F)(F)F)c1	-12.2% (inactive)	
COc1cc(NC(=O)CSc2nc3[nH]ncc3c(=O)n2-c2ccccc2C)cc(OC)c1OC	-9.91% (inactive)	
COc1ccc(C(O)(C(C)C)C(CN2CCOCC2)c2ccccc2)cc1 (stereo not drawn)	-13.9% (inactive)	
O=C(C[C@H]1CC[C@@H]2[C@H](COC[C@@H](O)CN2C(=O)c2ccccn2)O1)NC1CCC1	-8.48% (inactive)	
O=C(Nc1ccccc1F)N(Cc1ccc(F)cc1)Cc1nc2ccccc2c(=O)[nH]1	-7.11% (inactive)	
Cc1cccc(CN2CCN(c3ncccn3)CC2)c1	4.85% (inactive)	
CNC(=O)N(O)C1N(/N=C/c2cccs2)C(=S)SC1(C)C (stereo not drawn)		> 39 µM (inactive)
Cc1ccc(C(=O)NC(=S)NNC(=O)CC#N)cc1		5.73 µM (active)
O=C(C[C@@H]1C[C@H]2c3cc(NC(=O)c4ccc5c(c4)OCO5)ccc3O[C@H]2[C@H](CO)O1)NCc1cccc(F)c1	-1.94% (inactive)	
Cc1ccc(S(=O)(=O)Oc2cccc(/C=N/Nc3ccc(C(=O)O)cc3)c2)cc1		> 39 µM (inactive)
COc1cc(/C=N/NC(=O)Cn2nnc3ccccc32)ccc1O	2.37% (inactive)	
Nc1nc(Cl)cc(NCCc2ccc(O)cc2)n1		21.8 µM (active)
O=C1OCC/C1=C\c1ccc(O)cc1		9.75 µM (active)
CCOC(=O)c1sc2nc(OCCN3CCOCC3)cc(C)c2c1N	-9.12% (inactive)	
O=C(CSc1nc2cc(Cl)ccc2s1)c1ccco1		> 39 µM (inactive)
COc1ccc(C(=O)N2CCOCC2)cc1S(=O)(=O)N1CCCc2ccccc21	-11.2% (inactive)	
O=C(O)c1ccc(-n2nnc3ccccc32)c([N+](=O)[O-])c1	11.4% (inactive)	
CCCCN(C)c1c(C)nc2ccc(C(=O)NCc3cccs3)cn12		20.4 µM (active)
C[C@@H]1CN([C@H](C)CO)S(=O)(=O)c2ccc(-c3ccncc3)cc2O[C@@H]1CN(C)Cc1ccc(Oc2ccccc2)cc1	-4.46% (inactive)	

Structure (SMILES)	activity change, negative = inhibition	AC50
O=C(CCn1cnc2ccccc21)N/N=C/c1ccc(O)cc1		12.2 µM (active)
CC(=O)Nc1ccc(NC(=O)CN2CCN(c3ccccn3)CC2)cc1	-8.5% (inactive)	
C[C@@H]1CN([C@@H](C)CO)S(=O)(=O)c2ccc(-c3ccncc3)cc2O[C@@H]1CN(C)Cc1ccc(Oc2ccccc2)cc1	-13.4% (inactive)	
COc1ccccc1/C=N/NC(=O)CC(=O)NCc1ccccc1		> 39 µM (inactive)
Cc1nc(SCC(=O)N2CCNC2=O)c(C#N)c(C)c1C	-10.9% (inactive)	
CN1C(=O)c2cc(NC(=O)c3cccc(F)c3)ccc2OC[C@H]2O[C@H](CC(=O)NCC3CCCCC3)CC[C@@H]21		inactive
Cc1ccccc1COc1ccc2oc(C)c(C(=O)O)c2c1	-13.2% (inactive)	
CC(=O)Nc1ccc(Oc2nc(-c3ccccn3)nc3ccccc23)cc1		11 µM (active)
CCc1cc(-c2n[nH]c(C)c2-c2nc(C)cs2)c(O)cc1OC		> 39 µM (inactive)
C[C@H](CO)N1C[C@H](C)[C@@H](CN(C)C(=O)Nc2ccc(C(F)(F)F)cc2)Oc2c(NS(=O)(=O)c3cn(C)cn3)cccc2C1=O		> 39 µM (inactive)
COc1cccc(C(=O)Nc2ccc3c(c2)C(=O)N(C)[C@@H]2CC[C@H](CC(=O)NCCCN4CCOCC4)O[C@@H]2CO3)c1	-13.7% (inactive)	
COc1cc2c(cc1N)-c1ccc(N)cc1C2=O		1.18 µM (active)
CO[C@@H]1CN(C)C(=O)c2cc(NC(=O)NC(C)C)ccc2OC[C@@H](C)N(S(C)(=O)=O)C[C@H]1C	7.43% [at 6.8 µM] (inactive)	
COc1ccccc1Oc1cn[nH]c1-c1ccc(O)cc1O		11.6 µM (active)
Cc1cc(SCC(=O)N/N=C/c2ccco2)nc2ccccc12		> 39 µM (inactive)
CC(=O)Nc1n[nH]c(=S)s1		> 39 µM (inactive)
Cc1cc(NC(=O)CCCN2C(=O)c3cccc4cccc(c34)C2=O)no1	4.82% (inactive)	
COc1cc(C=C2CN(C)C(=O)C2=O)ccc1O	-5.77% (inactive)	
O=C(OCC(=O)N1CCCc2ccccc21)c1ccc(C(F)(F)F)cc1	-11.2% (inactive)	
